System: PvIESI-1 RRM domain (Plasmodium vivax PVP01_0939900 aa 896-1203, GST fusion)
Experiment: RBNS R-value (6-mer enrichment in protein-bound RNA vs input library) (ratio); higher = stronger binding preference; the methods of the paper give 50 / 100 / 500 nM protein instead
In short: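 The R-value, taken from the Burge lab pipeline, gives the enrichment of each motif in bound RNA relative to the input library. Motifs were 6-mers, and data come from one replicate. GST-tagged RNA-recognition-motif regions of orthologues from three Plasmodium species, made in E. coli and purified, were mixed at room temperature with a random 40-mer in vitro transcribed RNA library. Complexes were pulled down on glutathione magnetic agarose beads, washed three times, and bound and input RNA were reverse transcribed and sequenced on a MiSeq.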

Row | Sequence | RBNS R-value (protein concentration: 250 nM) | RBNS R-value (protein concentration: 500 nM) | RBNS R-value (protein concentration: 1000 nM)
1 | GGUGAU | 1.97 | 2.19 | 2.15
2 | GAUGGG | 2.02 | 2.1 | 2.01
3 | CUGAUG | 4.09 | 4.34 | 4.04
4 | CGUGAU | 2.33 | 2.54 | 2.51
5 | AGUGAU | 2.41 | 2.69 | 2.63
6 | UGAUUU | 4.88 | 5 | 4.69
7 | GUUGAU | 2.7 | 2.98 | 2.73
8 | GAUGAU | 3.86 | 4.13 | 3.88
9 | GAUUUG | 2.81 | 2.87 | 2.62
10 | CAUGAU | 3.57 | 3.87 | 3.8
11 | UGAUGA | 5.51 | 5.62 | 5.25
12 | UAUGAU | 3.09 | 3.27 | 3.27
13 | UGAUAU | 2.45 | 2.79 | 2.9
14 | CCCGAG | 1.41 | 1.72 | 1.72
15 | GUGAUU | 2.96 | 3.22 | 3.1
16 | UUGAUU | 4.5 | 4.73 | 4.43
17 | CACCCG | 1.41 | 1.76 | 1.77
18 | GAUGGC | 2.5 | 2.55 | 2.36
19 | GAUGCC | 1.89 | 2.11 | 2.06
20 | AUUGAU | 3.54 | 3.72 | 3.67
21 | AUGAUU | 4.49 | 4.79 | 4.59
22 | AUGAUG | 5.14 | 5.26 | 5.02

Reference: the supplement of paper PMC13392028
